From PubChem BioAssay
aSyn rescue: qHTS of alpha-syn Inhibitors; Potency, µM (highest dose often 46.1 µM), for inactives: at the highest dose growth rescue (activation), hits mostly activators; hit rate 0.14% among 370,000; Yeast expressing alpha-synuclein, growth rescue, BacTiter-Glo, 24 h; AID 652106, 2013; further: % of control where 0% means no effect; nearly all actives have a fitted effect of over 65% in size
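Readout is rescue of growth in alpha-synuclein-expressing yeast, so inhibitors of toxicity appear as activators. Growth after 24 hr at 30 deg C in galactose medium is quantified by luminescence.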
FUS suppressor: qHTS for Suppressors of FUS Proteinopathy: Primary screen using FUS-linked yeast assay | Potency, µM (highest dose often 76.6 µM), most hits filed as activators | AID 1347120, 2019 | S. cerevisiae FUS-expressing, growth rescue, OD600, 24 h | hit rate 0.24% among 390,000;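 further: plate controls were DMSO vehicle for no effect and reference control for full effect; nearly all actives have a fitted effect of over 55% in size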
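Restored growth of FUS-toxic S. cerevisiae, read as 600 nm absorbance after 24 h at 30C in galactose medium (starting OD 0.005). Controls CP55940 and DMSO.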
TDP-43 yeast inh: qHTS of TDP-43 Inhibitors; hit rate 1.8% among 410,000; TDP-43 expressing yeast growth rescue, BacTiter-Glo, 24 h; Potency, µM (doses to about 46.1 µM), inactives show at the top dose growth rescue (activation), actives largely listed as activators; further: % of control where 0% means no effect; nearly all actives have a fitted effect of over 50% in size
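In this qHTS, compounds that restore growth of yeast expressing TDP-43 appear as activators. Cells (OD600=0.02, galactose medium, raffinose-pregrown) are incubated with compound 24 hr at 30 deg C and growth is quantified by BacTiter-Glo.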
Abeta yeast res: qHTS for compounds that reverse cellular toxicity of Amyloid beta (A-beta) peptide in yeast: Primary Screen | yeast expressing A-beta42, growth rescue, OD600, 48 h; response scale: 0% DMSO, 100% iron-clioquinol control | Potency, µM (top dose mostly 46.1 µM), hits mostly activators | hit rate 0.063% among 410,000 | AID 1347071, 2019; further: nearly all actives have a fitted effect of over 55% in size
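Yeast growth medium received pinned compounds, then yeast cells expressing toxic A-beta were added; plates incubated at 30 C for 48 hr. Growth read as absorbance at 600 nm, normalized to DMSO and equimolar FeCl3 plus clioquinol controls.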
The depositor's hits bear a star; [ ] = remark or other dose. In the library only some 2.1% were active in any assay of this set; here they are far more common. The call rests on the fitted dose curve; in most records, active means well fitted curve in the direction sought with a large enough effect; inconclusive means small, poorly fitted or top-dose-only effect, or another doubt; inactive means no such curve, though single readings can be large; an effect the other way counts as inactive or inconclusive. Potency means the concentration at half of the fitted maximal effect.

CC(C)OC(=O)CC(=O)c1sc2nc3c(cc2c1N)CN(C)CC3 was read as aSyn rescue -2%, FUS suppressor 13µM*, TDP-43 yeast inh 8% and Abeta yeast res inactive.
`COC(=O)C1CN(Cc2ccccc2)CCS(=O)(=O)N1Cc1cn(Cc2ccccc2Br)nn1` (stereo unspecified) gave FUS suppressor 14µM*.
Screening Cc1ccc(Nc2ccc([N+](=O)[O-])cn2)cc1Cl returned aSyn rescue 0%, FUS suppressor inactive, TDP-43 yeast inh 0.89µM* and Abeta yeast res inactive.
`Cc1ccc(NC(=O)C2CCN(S(=O)(=O)c3c(C)n[nH]c3C)CC2)nc1` gave aSyn rescue -1%, FUS suppressor inactive, TDP-43 yeast inh 10% and Abeta yeast res inactive.
Screening CCOC(=O)Cn1c(=NC(=O)CN2C(=O)CCC2=O)sc2cc(S(N)(=O)=O)ccc21 returned aSyn rescue -4%, FUS suppressor inactive, TDP-43 yeast inh -16% and Abeta yeast res inactive.
O=[N+]([O-])c1ccc(Nc2ccccc2)c2nonc12 was read as aSyn rescue 5%, FUS suppressor inactive, TDP-43 yeast inh -5% and Abeta yeast res inactive.
`S=C(NCc1ccc2[nH]c3c(c2c1)CCCC3)Nc1ccccc1` gave aSyn rescue inconclusive, FUS suppressor inactive, TDP-43 yeast inh 18µM* and Abeta yeast res inconclusive.
Screening O=C(c1ccc(COc2ccccc2Cl)o1)N1CCN(c2ccccc2)CC1 returned aSyn rescue 23%, FUS suppressor inactive, TDP-43 yeast inh 35µM* and Abeta yeast res inactive.
Screening CC1CCCC(NC(=O)c2cccc(S(=O)(=O)NCc3ccccc3)c2)C1C (stereo unspecified) returned aSyn rescue 7%, FUS suppressor inactive, TDP-43 yeast inh 35µM* and Abeta yeast res inactive.
Screening Cn1nc(C(=O)NCc2ccc(F)cc2)c2c1-c1ccccc1SC2 returned FUS suppressor inactive, TDP-43 yeast inh 18µM* and Abeta yeast res inactive.
`O=[N+]([O-])c1nn(-c2ccc3c(c2)OCCO3)n(O)c1=NCCCO` gave aSyn rescue 0%, FUS suppressor inactive, TDP-43 yeast inh 1% and Abeta yeast res inactive.
For CCN(CC)CCN(CC)Cc1ccccc1Br the results were aSyn rescue -7%, FUS suppressor inactive, TDP-43 yeast inh -23% and Abeta yeast res inactive.
`CCOC(=O)C1(C)CCCCN1C(=O)c1cccc(Cl)c1` (stereo unspecified) gave aSyn rescue -8%, FUS suppressor inactive, TDP-43 yeast inh -1% and Abeta yeast res inactive.
Screening Cc1cccc2cc(C#N)c(SCC(=O)NNC(=O)Cc3ccccc3)nc12 returned aSyn rescue -4%, FUS suppressor inactive, TDP-43 yeast inh -28% and Abeta yeast res inactive.
For COc1cc(C(=O)N2CCN(c3cccc(C)c3C)CC2)cc(OC)c1OC the results were aSyn rescue -4%, FUS suppressor inactive, TDP-43 yeast inh 22µM* and Abeta yeast res inactive.
COc1ccc(C(=O)Nc2cccc(OC(=O)c3ccco3)c2)cc1 was read as aSyn rescue 1%, FUS suppressor inactive, TDP-43 yeast inh 18µM* and Abeta yeast res inactive.
Screening CSc1nnc(NC(=O)Cc2coc3cc(C)ccc23)s1 returned FUS suppressor inactive, TDP-43 yeast inh 23% and Abeta yeast res inactive.
COc1cccc(CC(=O)Nc2ccc3nc(Nc4cccc(C(F)(F)F)c4)cc(C)c3c2)c1 was read as FUS suppressor inactive, TDP-43 yeast inh 28% and Abeta yeast res inactive.
`CN(C)S(=O)(=O)Oc1cccc(C(=O)Nc2ccccc2Cl)c1` gave aSyn rescue 2%, FUS suppressor inactive, TDP-43 yeast inh 14µM* and Abeta yeast res inactive.
Cc1cc(C(=O)CCC(=O)N2CCN(c3ccccc3O)CC2)c(C)s1 was read as aSyn rescue 9%, FUS suppressor inactive, TDP-43 yeast inh 10% and Abeta yeast res inactive.
CCc1ccccc1NC(=O)c1ccc(F)c(S(=O)(=O)N2CCN(c3ccccc3OC)CC2)c1 was read as FUS suppressor inconclusive, TDP-43 yeast inh 23% and Abeta yeast res 8.9µM*.
O=C(COc1c(Br)cc(Br)c2cccnc12)N1CCc2ccccc2C1 was read as aSyn rescue 13µM*, FUS suppressor inactive, TDP-43 yeast inh inconclusive and Abeta yeast res inactive.
For CCN1C(C(=O)c2ccccc2)=C(OC(=O)c2ccc(OC)cc2)c2ccccc2S1(=O)=O the results were FUS suppressor inactive, TDP-43 yeast inh 10% and Abeta yeast res inactive.
`COc1ccc(/C=C/C(=O)c2ccc3c(c2)OCCO3)cc1[N+](=O)[O-]` gave aSyn rescue 0%, FUS suppressor inactive, TDP-43 yeast inh 13µM* and Abeta yeast res inactive.
Screening Cc1cccc(-c2nc3scc(CCNC(=O)c4ccccc4Cl)n3n2)c1 returned FUS suppressor inactive, TDP-43 yeast inh 9%[9.22 µM] and Abeta yeast res inactive.
For CN1CCN(C(=O)C2=C[C@H](c3ccc4c(c3)OCO4)C[C@H](OCCCCO)O2)CC1 the results were aSyn rescue 6%, FUS suppressor inactive, TDP-43 yeast inh inconclusive and Abeta yeast res inactive.
Fc1cccc(Cc2c(-c3ccco3)nc3c4ccccc4ccn23)c1 was read as aSyn rescue 13%, FUS suppressor inactive, TDP-43 yeast inh 35µM* and Abeta yeast res inactive.
Screening Cc1cccc(OCc2nnc(SCC(=O)c3ccccc3)o2)c1 returned aSyn rescue 12%, FUS suppressor inactive, TDP-43 yeast inh 13µM* and Abeta yeast res inactive.
For COc1ccc(OC)c2c1C(=O)c1ccccc1C2=O the results were aSyn rescue -5%, FUS suppressor inactive, TDP-43 yeast inh 25µM* and Abeta yeast res inactive.
For COc1ccc(-c2nc3cc(C)c(Br)c(C)n3c2CC2CCCCC2)cc1OC the results were aSyn rescue 2%, FUS suppressor inactive, TDP-43 yeast inh 22µM* and Abeta yeast res inactive.
For COc1ccc(/C=C/c2c(-c3ccc(OC)cc3)sc3ccc(N4CCOCC4)cc23)cc1 the results were aSyn rescue 1%, FUS suppressor inactive, TDP-43 yeast inh 5% and Abeta yeast res inactive.
`O=C(c1cc(C2CC2)nn1-c1ccccc1)N1CCN(c2ccccc2O)CC1` gave aSyn rescue 6%, FUS suppressor inconclusive, TDP-43 yeast inh 18µM* and Abeta yeast res inactive.
`CC(C)c1ccc(NC(=O)CSC2=Nc3ccccc3C3=NC(CCC(=O)NC4CCCCC4)C(=O)N23)cc1` (stereo unspecified) gave FUS suppressor inactive, TDP-43 yeast inh 19% and Abeta yeast res inactive.
